This passage reports inhibition results from PubChem BioAssay AID463195 (Sanford-Burnham Center for Chemical Genomics, 2010).

The whole screen tested about 330,000 compounds, of which about 4,600 (1.4%) were called active.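 The calls were made as follows: active = inhibition of 40% or more at the single tested concentration; inactive = the rest.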 For the sample, actives were picked, then their nearest neighbours and some compounds at random.

A short description of the assay: growth inhibitors of isogenic TIM10 control yeast, primary screen, counter-screen for tim10-1 yeast inhibitor project, luminescence, uHTS (AID 463195).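 Also: wild-type TIM10 isogenic control strain grown at permissive 25 °C; 0% = DMSO yeast wells and 100% = minimal medium wells without yeast.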 The following applies: S. cerevisiae TIM10 strain growth, BacTiter-Glo luminescence, 24 h; at 10 µM; stronger effect = higher value.
`CS/C(=C\[N+](=O)[O-])Nc1ccc(C)cc1`: the inhibition (in general, the relative decrease from the control value, in per cent) is 30% (inactive).
Regarding `CN(c1ccc(O)cc1)c1nc(-c2cccnc2)cs1`, the inhibition was -2.92% (inactive).
On to `CCc1cccc(CC)c1NC(=S)NCc1ccc2[nH]c(C)cc2c1`, for which the inhibition is 54% (active).
Turning to `N#Cc1ccc(C(=O)Nc2nc(-c3cccs3)c(C(=O)C(F)(F)F)s2)cc1`, the inhibition was 9.92% (inactive).
Turning to `Cc1ccc(-c2cn3cc([N+](=O)[O-])ccc3n2)cc1`, the inhibition is -29.9% (inactive).
As for `O=C(NCc1ccco1)c1ccc(Cn2c(=O)c3sccc3n(Cc3ccc(F)cc3)c2=O)cc1`, the inhibition was 2.56% (inactive).
With `CN1C(=O)/C(=C\c2cc(Br)cs2)c2ccccc21`, the inhibition is 30.2% (inactive).
Take `Cc1ccc(C)c(OCCC(=O)OCC(=O)N2CCN(c3ccccc3)CC2)c1`: the inhibition was 5.69% (inactive).
Consider `O=C(Nc1ccncc1)c1cc2ccccc2o1`, for which the inhibition was -3.62% (inactive).
The same measure for `OC(CNCC1CCCO1)Cn1c2ccc(Br)cc2c2cc(Br)ccc21` (configuration not stated): 62.5% (active); for `CCOC(=O)c1cnc(SCc2nc(N)nc(Nc3ccc(OC)cc3)n2)nc1N`: 15.4% (inactive).
Take `Cc1onc(C(=O)NCc2ccc(F)cc2)c1[N+](=O)[O-]`: the inhibition was -0.126% (inactive).
Consider `CN(CC(=O)Nc1cccc(F)c1)C(=O)CC1CCCC1`, for which the inhibition was 7.55% (inactive).
For `Cc1cccc(NC(=S)NCc2ccc3[nH]c4c(c3c2)CCCC4)c1`, the inhibition is 42.9% (active).
The figure for `COc1cc(NC(=O)COC(=O)c2ccc([N+](=O)[O-])s2)cc(OC)c1OC` is 32.6% (inactive); for `C=C1C2C[C@H](O)C(C)(C)[C@@]2(O)[C@H](O)C[C@]23C[C@@](C)(O)[C@H](CC[C@H]12)[C@H]3O` (some centres not stated) it is -10.5% (inactive); for `Cc1ccc(C(C)C)c(OCc2nnc(SCC(=O)Nc3nccs3)n2C)c1` it is -14% (inactive).
Regarding `O=C(NCCc1ccco1)c1nn(Cc2ccccc2)c(=O)c2ccccc12`, the inhibition is 2.63% (inactive).
For the molecule `COc1ccc(-c2c(C)cc3oc(=O)cc(-c4ccccc4)c3c2C)cc1C=O`, the inhibition was -23.6% (inactive).
The same measure for `CCCC(=O)n1nc(NCc2ccc(OC)cc2)nc1NCc1ccc(OC)cc1`: -4.33% (inactive); for `CN(C(=O)CN(CCO)CC(=O)N(C)C(C)(C)Cc1ccccc1)C(C)(C)Cc1ccccc1`: 15.9% (inactive).
As for `COc1ccc(C(=O)Nc2ccc(-n3nncc3C(C)(C)C)cc2)cc1`, the inhibition was 53.1% (active).
Regarding `CCOc1ccccc1C1NC(=O)NC(C)=C1C(=O)OCc1ccco1` (configuration not stated), the inhibition is 0.932% (inactive).
In the case of `CCOc1ccc2nc(N3CCCN(C(=O)Nc4ccccc4C)CC3)c(C#N)cc2c1`, the inhibition is 2.29% (inactive).
The figure for `Cc1cc(C(F)(F)F)nc(SCC(=O)Nc2nccs2)n1` is 2.33% (inactive); for `O=C(Oc1ccc([N+](=O)[O-])cc1)c1ccc2ccccc2n1` it is 40.4% (active); for `COc1ccc(Nc2cc(=O)oc3ccccc23)cc1` it is -15.1% (inactive).
Regarding `C=CCSc1nnc(N2C(=O)C(O)=C(C(=O)c3ccco3)C2c2ccc(F)cc2)s1` (configuration not stated), the inhibition was 1.92% (inactive).
As for `CCN(/N=C/c1ccccc1)c1cc(=O)n(C)c(=O)[nH]1`, the inhibition was 19.2% (inactive).
Take `COc1ccc2ccn(C)c2c1`: the inhibition was -5.57% (inactive).
For the molecule `CCC(C)(C)NC(=O)CN(Cc1cccs1)C(=O)CNS(=O)(=O)c1ccc(F)cc1`, the inhibition is 3.15% (inactive).
The same measure for `N#C/C(=C\c1cccnc1)C(=O)Nc1ccc(SC(F)F)cc1`: 45.6% (active); for `CCN(CCCCOC(=O)c1ccc(OC)c(OC)c1)C(C)Cc1ccc(OC)cc1` (configuration not stated): -1.12% (inactive).
With `CC(OC(=O)c1cc2ccccc2o1)C(=O)Nc1ccc(N2CCOCC2)cc1` (configuration not stated), the inhibition is 3.94% (inactive).
Regarding `O=C(/C=C/Sc1ncn[nH]1)c1ccc(Cl)cc1`, the inhibition is 73.5% (active).
As for `CC1CN(C(=S)Nc2ccc(S(N)(=O)=O)cc2)CC(C)O1` (configuration not stated), the inhibition is 2.19% (inactive).
For the molecule `COc1ccc(N2CCN(C(=O)CCSCc3ccccc3F)CC2)cc1`, the inhibition was 27.5% (inactive).
In the case of `CCCOc1ccc(NC(=O)C2OC3OC(C)(C)OC3C3OC(C)(C)OC23)cc1` (configuration not stated), the inhibition was -2.42% (inactive).
`COCCn1c(=O)[nH]c(=O)c2cc(C(=O)c3cc(OC)ccc3O)cnc21`: the inhibition is -1.14% (inactive).
The figure for `CCc1ccc(S(=O)(=O)Nc2cc3c(cc2N2CCCCC2)n(C)c(=O)c(=O)n3C)cc1` is 18% (inactive).
As to `NC(=S)N/N=C/c1coc2cc(Cl)ccc2c1=O`, the inhibition was 42.4% (active).
With `O=C1CCN(C(=O)Nc2ccccc2)N1`, the inhibition is -12.2% (inactive).
In the case of `Cc1ccc(C)c(NC(=O)C2Cc3ccccc3CN2C(=O)OCc2ccccc2)c1` (configuration not stated), the inhibition is 27.9% (inactive).
As for `N/C(=N\OC(=O)Nc1ccc(Cl)c(Cl)c1)c1ncc(C(F)(F)F)cc1Cl`, the inhibition was 71.5% (active).
As for `COc1cc2ccccc2cc1C(=O)N1CCOCC1`, the inhibition is 5.86% (inactive).
Take `CC(C)COc1ccc(C(=O)OCC(=O)NCCC2=CCCCC2)cc1`: the inhibition was 11.3% (inactive).
As for `O=C(NCc1ccc(F)cc1)C1CCN(C(=O)Nc2ccc(F)cc2)CC1`, the inhibition is -14% (inactive).
With `O=[N+]([O-])c1ccccc1/C=C/CN1CCCC(CO)C1` (configuration not stated), the inhibition was -25% (inactive).
The same measure for `CCOC(=O)[C@@H]1[C@H]2COc3ccc(Br)cc3[C@H]2N2C(=O)N(c3ccc(C)cc3)C(=O)[C@@]12C`: 13.9% (inactive); for `Cc1ccc(Nc2cc(=O)n(C3CCCCC3)c(=O)[nH]2)cc1C`: 4.8% (inactive).
Consider `Cc1cc(-c2ccccc2)nc(N2CCC(C(=O)NC34CC5CC(CC(C5)C3)C4)CC2)n1`, for which the inhibition was 19.8% (inactive).
With `Cc1ccc(/C=N/NC(=O)c2cc3ccccc3cc2O)o1`, the inhibition was 16.7% (inactive).
For `COc1ccc(S(=O)(=O)N2CCN(C(=O)NC3CCCCC3)CC2)cc1`, the inhibition is -5.18% (inactive).
`N/C(=N\OC(=O)Cc1ccccc1[N+](=O)[O-])c1ccc(Br)cc1`: the inhibition was 57.9% (active).
Consider `CC(=O)Nc1ccc(CC#N)cc1`, for which the inhibition is 12.5% (inactive).
`COc1ccc2[nH]cc(CCN3C(=O)c4ccc(C(=O)O)cc4C3=O)c2c1`: the inhibition is -1.99% (inactive).
As to `CCN1/C(=C\c2ccc3ccccc3[n+]2CC)Sc2cc(C)ccc21`, the inhibition was 78.3% (active).
As for `S=C(NNC(=S)NC1CC2CCC1C2)NC1CC2C=CC1C2` (configuration not stated), the inhibition is 31.5% (inactive).
On to `O=C(OCC(=O)N(CCc1ccccc1)Cc1ccccc1)c1ccccc1[N+](=O)[O-]`, for which the inhibition is 6.8% (inactive).
`CC(Oc1cccc(NC(=O)c2cccs2)c1)C(=O)c1ccccc1` (configuration not stated): the inhibition is 8.87% (inactive).
As for `CC(=O)Nc1cccc(OCC(=O)/C=C2\N(C)c3ccccc3C2(C)C)c1`, the inhibition is 14.8% (inactive).
As to `Cn1c(CC2Sc3ccccc3NC2=O)nnc1SCC(=O)c1ccc(Cl)cc1` (configuration not stated), the inhibition is 2.41% (inactive).
As to `O=C(NCc1ccc2c(c1)OCO2)c1sccc1Br`, the inhibition was 9.81% (inactive).
On to `CC(C)CNC(=S)Nc1ccc(F)cc1`, for which the inhibition was 8.49% (inactive).
The figure for `Cc1ccc(S(=O)(=O)N2CCOCC2)cc1C(=O)NC(=S)N(Cc1ccccc1)C(C)C` is 15.5% (inactive); for `Cc1nnc(SCc2ccc(C(=O)c3ccc(Cl)cc3)o2)n1-c1ccccc1` it is 7.12% (inactive); for `O=C1Nc2c(Br)cc(Br)cc2C1(O)N1CCOCC1` (configuration not stated) it is 12.1% (inactive).
The same measure for `N/C(Cc1ccc([N+](=O)[O-])cc1)=N\OC(=O)COc1ccc2ccccc2c1`: 44.4% (active); for `Cc1ccc(SCCC(=O)Nc2cc(C)on2)cc1`: 4.66% (inactive); for `Cc1nn(Cc2ccc(F)cc2)c(C)c1NC(=O)c1cccnc1Cl`: -10.4% (inactive).
On to `CSCCC(NS(=O)(=O)/C=C/c1ccccc1)C(=O)N1CCC(C)CC1` (configuration not stated), for which the inhibition is 43.1% (active).
As to `C=CS(=O)c1sc(Cl)c(N2CCOCC2)c1[N+](=O)[O-]` (configuration not stated), the inhibition was 67.8% (active).
For the molecule `NS(=O)(=O)c1ccc(N=Nc2c(O)[nH]c3ccc(Br)cc23)cc1`, the inhibition was -10.2% (inactive).
Take `Cc1ccc(CNC(=O)c2cccc3c2C(=O)c2ccc(N4CCC(C)CC4)cc2S3(=O)=O)cc1`: the inhibition is 4.75% (inactive).
Consider `CCn1c(SCC(=O)NC2CC2)nnc1-c1ccncc1`, for which the inhibition was -12.4% (inactive).
For `Fc1ccccc1N=C1Nc2cccc3cccc1c23`, the inhibition was 5.3% (inactive).
In the case of `CN(C(=O)c1ccccn1)c1nnc(-c2ccccn2)s1`, the inhibition was 1.41% (inactive).
For the molecule `O=C(NC(Nc1nc2ccc([N+](=O)[O-])cc2s1)(C(F)(F)F)C(F)(F)F)c1ccccc1`, the inhibition is 76.9% (active).
For `O=C1N[C@H](Cc2c[nH]c3ccccc23)COC(=O)[C@H](Cc2ccc(F)cc2)C/C=C\C[C@H]1CC(=O)N(CCO)Cc1ccccc1`, the inhibition is -8.49% (inactive).
In the case of `Cc1ccc(C(=O)OCC(=O)NCc2cc(C)c(O)c(C)c2)cc1S(=O)(=O)N1CCCCC1`, the inhibition is 0.371% (inactive).
For `CSc1ccccc1-c1nnc(-c2ccc(Cl)cc2)o1`, the inhibition was 8.43% (inactive).
Take `Cc1ccc(C(C[N+](=O)[O-])c2c(C)cc3ccccn23)cc1` (configuration not stated): the inhibition was 21.6% (inactive).
As for `CNC(=S)N/N=C/c1cn(Cc2ccc(C)cc2)c2ccccc12`, the inhibition was 51.4% (active).
With `O=C(N/N=C/c1ccc(O)c(O)c1)C1c2ccccc2Oc2ccccc21`, the inhibition is -9.32% (inactive).
The figure for `CS(=O)(=O)N1CCN(CC(=O)NC2CCCC2)CC1` is 1.42% (inactive); for `Cc1cccc(C2=N/C(=C/c3cccs3)C(=O)O2)c1` it is 41.4% (active).
`COc1ccc2c(c1)O/C(=C\c1ccccc1O)C2=O`: the inhibition was 23.8% (inactive).
The same measure for `CC(C)NC(=O)/C(C#N)=C\c1ccc(N(C)C)c(Br)c1`: 55.1% (active); for `CN(C)CCN(C(=O)CN1C(=O)c2ccccc2C1=O)c1nc2cc3c(cc2s1)OCCO3`: -5.86% (inactive).
Turning to `N#CC1(C#N)C(C(=O)C23CC4CC(CC(C4)C2)C3)C12CCOCC2` (configuration not stated), the inhibition was 44.3% (active).
The same measure for `CC1=CC=CN2C1=NC(=O)CC2(C)C(=O)N(CC(=O)NC1CCCC1)c1ccccc1C` (configuration not stated): -13.9% (inactive); for `CN(CC(=O)Nc1ccc(OC(F)F)cc1)S(=O)(=O)/C=C/c1ccccc1`: 15.2% (inactive).
